# Source: PubChem BioAssay (NCI)
# Compounds without any hit were thinned out: in the full panel of roughly 83,000, 20% have a hit.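 The endpoint reported here, percent growth, reads 100 for growth as untreated, 0 for no net growth and -100 for all cells dead.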 The source made the active and inactive calls. Rule for the calls: active = growth percent below 10; inactive = the rest.
# System: HOP-62 NSCLC
# Experiment: NCI-60 one-dose screen, 48 h (100 = growth as untreated, 0 = no growth, -100 = all killed)
# Conditions: 10 µM unless noted
row,Structure (SMILES),growth
1,CN(C)CCCN=c1cc2c(=O)n(CCCN(C)C)c(=O)c3c(NCCCN(C)C)cc4c(O)n(CCCN(C)C)c(=O)c1c4c3-2,-11.4% (active)
2,O=C(NN1C(=O)c2cc(C(=O)O)c(C(=O)O)cc2C1=O)c1ccncc1,99.3% (inactive)
3,COc1ccc2c(c1)sc1nc(-c3ccc(Br)cc3)cn12,108% (inactive)
4,O=C(CNC(=O)c1cccc2ccccc12)Nc1ccccc1Oc1cccc(O)c1,19.2% [5 µM] (inactive)
5,NC(=N\N=C/Cc1ccccc1)/C(N)=N\N=C\Cc1ccccc1,113% (inactive)
6,COc1cccc(/C=N/Nc2nc3ccccc3s2)c1OC,68.8% (inactive)
7,COC(=O)c1cc2c(/C=C3/NC(=S)NC3=O)coc2n1C,89.3% (inactive)
8,Cc1cc(=O)oc2cc(OCCn3c(C)nn(-c4ccc(Cl)cc4)c3=O)ccc12,27.4% (inactive)
9,Cn1c(N2N=C(c3ccc(Cl)cc3)CC2c2ccccc2)nc(-c2ccccc2)c(C#N)c1=O (stereo not given),83% (inactive)
10,Nc1ccc(N=Nc2ccccc2)cc1[N+](=O)[O-],91.9% (inactive)
11,Cc1sc2nc(NCc3ccccc3)[nH]c(=O)c2c1C,39.2% (inactive)
12,COc1ccc(C(=O)/C=C/c2cccc(Nc3ccnc4cc(Cl)ccc34)c2)cc1,18.8% (inactive)
13,CC(=O)N1N=C(c2ccc(Nc3nc(NCCO)nc(NCCO)n3)cc2)CC1c1ccc(Cl)cc1 (stereo not given),93.7% (inactive)
14,Cc1csc(C#Cc2cncc(O)c2)n1,110% (inactive)
15,C=C1CCC2C3(C)COC(c4ccccc4)OC3CCC2(C)C1C/C=C1/C(=O)OCC1OC(C)=O (stereo not given),96.1% (inactive)
16,COc1cc(/C=C/C(=O)C(C(=O)/C=C/c2ccc(OC(=O)CCNc3nnc(C)s3)c(OC)c2)C(=O)CCNc2nnc(C)s2)ccc1OC(=O)CCNc1nnc(C)s1,27.6% (inactive)
17,Nc1nc(Nc2ccccc2SSc2ccccc2Nc2nc(N)nc(C(Cl)(Cl)Cl)n2)nc(C(Cl)(Cl)Cl)n1,-34% (active)
18,COC(=O)C1=CCC(n2cnc3c(N)ncnc32)O1 (stereo not given),94.3% (inactive)

row,Structure (SMILES),growth
1,c1ccc(-c2oc(-c3ccccc3)c3ccccc23)cc1,98.2% (inactive)
2,COc1ccc(CCN2C(=O)CCC3=C2CCCC3=O)cc1OC,95.3% (inactive)
3,CCCCCc1c(C)[nH]c(/C=C2\N=C(c3ccc[nH]3)C=C2Oc2ccc(Cl)cc2)c1C,-6.67% [100 µM] (active)
4,O=C1Nc2ccc(Cl)cc2[C@@](C#CC2CC2)(C(F)(F)F)O1,104% (inactive)
5,CC(=O)N1N=C(c2ccc(C(F)(F)F)cc2)CC1c1ccc2c(c1)OCO2 (stereo not given),102% (inactive)
6,O=C(CN1CCN(c2ccc(Cl)cc2)CC1)N1CCN(c2nnc(-c3ccccc3)c(-c3ccccc3)n2)CC1,58.1% (inactive)
7,NC(=O)NC1(C(=O)O)CCCC1,110% (inactive)
8,Cc1ccc(C(=O)Cc2ccccc2)c(O)c1,104% (inactive)
9,CCOC(=O)N1CCC(N=C2CSc3nnc(-c4cc(C(F)(F)F)cc(C(F)(F)F)c4)n3N2)CC1,-4.27% (active)
10,CCOC(=O)c1cc2oc(/C=C/c3cc(=O)c4cc(Cl)ccc4o3)cc2[nH]1,99.6% (inactive)
11,O=c1ncc(-c2ccc(C(F)(F)F)cc2)c(NC2CCCCCC2)[nH]1,64% (inactive)
12,CCOc1nc(-c2ccco2)n2nc(-c3ccco3)cc2n1,118% (inactive)
13,O=C(N/N=C/c1cccc(O)c1)c1ccc(C(F)(F)F)nc1Nc1cccc(C(F)(F)F)c1,-32.9% (active)
14,CC(C)CNc1nc(N=[N+]=[N-])nc(NCC(C)C)n1,84.1% [100 µM] (inactive)
15,COc1ccc2c3c(ccc2c1)C(=O)/C(=C\O)CC3,114% (inactive)
16,O=C(NC1CCS(=O)(=O)C1)c1ccc(C(=O)c2ccccc2)cc1 (stereo not given),101% (inactive)
17,COc1ccc2cc(-c3nc4ccccc4[nH]3)c(=O)oc2c1,93.9% (inactive)
18,Cc1ccc(S(=O)(=O)N2CCN(C(=O)CSc3nc4ccc(C)cc4[nH]3)CC2)cc1,106% (inactive)

# System: NCI-H460 lung
# Experiment: as above
# Conditions: 10 µM unless noted
row,Structure (SMILES),growth
1,CCNCCCn1c2c(c3ccc(F)cc3c1=O)C(=O)c1cc(OC)cnc1-2,-27.1% (active)
2,CN(C)CCCN=c1cc2c(=O)n(CCCN(C)C)c(=O)c3c(NCCCN(C)C)cc4c(O)n(CCCN(C)C)c(=O)c1c4c3-2,-43.5% (active)
3,O=C(NN1C(=O)c2cc(C(=O)O)c(C(=O)O)cc2C1=O)c1ccncc1,111% (inactive)
4,COc1ccc2c(c1)sc1nc(-c3ccc(Br)cc3)cn12,117% (inactive)
5,O=C(CNC(=O)c1cccc2ccccc12)Nc1ccccc1Oc1cccc(O)c1,11.2% [5 µM] (inactive)
6,NC(=N\N=C/Cc1ccccc1)/C(N)=N\N=C\Cc1ccccc1,112% (inactive)
7,COc1cccc(/C=N/Nc2nc3ccccc3s2)c1OC,34.5% (inactive)
8,COC(=O)c1cc2c(/C=C3/NC(=S)NC3=O)coc2n1C,115% (inactive)
9,Cc1cc(=O)oc2cc(OCCn3c(C)nn(-c4ccc(Cl)cc4)c3=O)ccc12,17.2% (inactive)
10,Cn1c(N2N=C(c3ccc(Cl)cc3)CC2c2ccccc2)nc(-c2ccccc2)c(C#N)c1=O (stereo not given),58.7% (inactive)
11,Nc1ccc(N=Nc2ccccc2)cc1[N+](=O)[O-],100% (inactive)
12,CCN(CC)CCCCCCCNc1c2ccc(Cl)cc2nc2ccc(OC)cc12,-67.6% (active)
13,Cc1sc2nc(NCc3ccccc3)[nH]c(=O)c2c1C,26.6% (inactive)
14,COc1ccc(C(=O)/C=C/c2cccc(Nc3ccnc4cc(Cl)ccc34)c2)cc1,31.6% (inactive)
15,CC(=O)N1N=C(c2ccc(Nc3nc(NCCO)nc(NCCO)n3)cc2)CC1c1ccc(Cl)cc1 (stereo not given),101% (inactive)
16,Cc1csc(C#Cc2cncc(O)c2)n1,121% (inactive)
17,CCOC(=O)C1C(=O)NC(C(=O)OCC)(C(=O)OCC)C1CC (stereo not given),117% (inactive)
18,C=C1CCC2C3(C)COC(c4ccccc4)OC3CCC2(C)C1C/C=C1/C(=O)OCC1OC(C)=O (stereo not given),103% (inactive)
19,COc1cc(/C=C/C(=O)C(C(=O)/C=C/c2ccc(OC(=O)CCNc3nnc(C)s3)c(OC)c2)C(=O)CCNc2nnc(C)s2)ccc1OC(=O)CCNc1nnc(C)s1,-29% (active)
20,Nc1nc(Nc2ccccc2SSc2ccccc2Nc2nc(N)nc(C(Cl)(Cl)Cl)n2)nc(C(Cl)(Cl)Cl)n1,69.6% (inactive)

row,Structure (SMILES),growth
1,COC(=O)C1=CCC(n2cnc3c(N)ncnc32)O1 (stereo not given),121% (inactive)
2,c1ccc(-c2oc(-c3ccccc3)c3ccccc23)cc1,102% (inactive)
3,COc1ccc(CCN2C(=O)CCC3=C2CCCC3=O)cc1OC,106% (inactive)
4,CCCCCc1c(C)[nH]c(/C=C2\N=C(c3ccc[nH]3)C=C2Oc2ccc(Cl)cc2)c1C,2.82% [100 µM] (active)
5,O=C1Nc2ccc(Cl)cc2[C@@](C#CC2CC2)(C(F)(F)F)O1,102% (inactive)
6,CC(=O)N1N=C(c2ccc(C(F)(F)F)cc2)CC1c1ccc2c(c1)OCO2 (stereo not given),85% (inactive)
7,O=C(CN1CCN(c2ccc(Cl)cc2)CC1)N1CCN(c2nnc(-c3ccccc3)c(-c3ccccc3)n2)CC1,30.7% (inactive)
8,NC(=O)NC1(C(=O)O)CCCC1,112% (inactive)
9,Cc1ccc(C(=O)Cc2ccccc2)c(O)c1,111% (inactive)
10,CCOC(=O)N1CCC(N=C2CSc3nnc(-c4cc(C(F)(F)F)cc(C(F)(F)F)c4)n3N2)CC1,18.2% (inactive)
11,CCOC(=O)c1cc2oc(/C=C/c3cc(=O)c4cc(Cl)ccc4o3)cc2[nH]1,88.9% (inactive)
12,O=c1ncc(-c2ccc(C(F)(F)F)cc2)c(NC2CCCCCC2)[nH]1,55.1% (inactive)
13,CCOc1nc(-c2ccco2)n2nc(-c3ccco3)cc2n1,102% (inactive)
14,O=C(N/N=C/c1cccc(O)c1)c1ccc(C(F)(F)F)nc1Nc1cccc(C(F)(F)F)c1,11.5% (inactive)
15,CC(C)CNc1nc(N=[N+]=[N-])nc(NCC(C)C)n1,68.8% [100 µM] (inactive)
16,COc1ccc2c3c(ccc2c1)C(=O)/C(=C\O)CC3,102% (inactive)
17,O=C(NC1CCS(=O)(=O)C1)c1ccc(C(=O)c2ccccc2)cc1 (stereo not given),104% (inactive)
18,COc1ccc2cc(-c3nc4ccccc4[nH]3)c(=O)oc2c1,101% (inactive)
19,Cc1ccc(S(=O)(=O)N2CCN(C(=O)CSc3nc4ccc(C)cc4[nH]3)CC2)cc1,110% (inactive)
